The list is not random: actives were taken first. Their share in the collection is about 4.6%.
Tau fluor counter: counter-screen for tau fibril formation inhibitors. tau K18 P301L Alexa594 fluorescence, heparin fibrillization. Potency, µM (top dose mostly 57.7 µM), for inactives: top-dose activity change, negative = decrease. hit rate 0.93% among 280,000; also: potency is read from the fitted curve at half-maximal effect; % is scaled to controls: 0 for no effect and ±100 for the full control effect; nearly all actives have a fitted effect of over 55% in size
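Human K18 P301L tau (15 uM unlabeled plus 0.24 uM Alexa 594-labeled, final) in 100 mM sodium acetate pH 7 was mixed with compound and 20 uM heparin and incubated 6 hr at 37 C.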
PNC inhibitor: blocks assembly of the perinucleolar compartment; PC3M PTB-GFP, PNC prevalence imaging, 16 h; active compounds read low; activity change (PNC), negative = inhibition, % at 10 µM; hit rate 3.1% among 140,000; AID 2417;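 active = readout at or below -70, meaning at least 70% loss of cells showing the perinucleolar compartment, a nuclear body marking cancer cells; inconclusive = readout between -30 and a set limit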;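 also: plate controls were DMSO wells for no effect and camptothecin positive control wells for full effect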
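Read-out is percentage of cells bearing a perinucleolar compartment, from automated 20x imaging of fixed, Hoechst-stained PC3M PTB-GFP cells. Cells were seeded 4 h, then exposed 16 h to compound (23 nl of library stock) in duplicate plates.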
Tau fibril ThT: blocks human tau fibril formation measured by thioflavin T. P10636. recombinant tau K18 P301L, heparin-induced fibrillization, ThT fluorescence. Potency, µM (titrated, usually from 57.4 µM), inactives show at the top dose activity, negative = inhibition, usual class: inhibitors. hit rate 2.1% among 270,000; also: potency is read from the fitted curve at half-maximal effect; % is scaled to controls: 0 for no effect and ±100 for the full control effect; nearly all actives have a fitted effect of over 55% in size
Target sequence (P10636 561-689 P618L limits assumed): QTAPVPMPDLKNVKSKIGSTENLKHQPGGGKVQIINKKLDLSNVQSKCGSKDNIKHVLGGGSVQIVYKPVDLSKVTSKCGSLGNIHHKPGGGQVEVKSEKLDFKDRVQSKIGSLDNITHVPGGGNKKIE
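Tau K18 P301L fragment (15 uM unlabeled plus 0.24 uM Alexa 594-labeled) in 100 mM sodium acetate pH 7 with compound, fibrillization induced by 20 uM heparin for 6 hr at 37 C. Thioflavin T (30 uM) added, fluorescence read after 1 hr (ex 450, em 510 nm).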
TRb-SRC2 inh: disrupts binding of human TR beta to SRC2 | P10828 | TRbeta-SRC2 peptide binding, fluorescence polarization; receptor liganded with 1 µM T3 | Potency, µM (top dose mostly 106 µM), inactives show top-dose activity change, negative = inhibition, hits mostly inhibitors | hit rate 0.065% among 280,000;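 also: potency is read from the fitted curve at half-maximal effect; plate controls were bound peptide for no effect and peptide without receptor for full effect; nearly all actives have a fitted effect of over 50% in size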
Target sequence (P10828 whole entry, looked up): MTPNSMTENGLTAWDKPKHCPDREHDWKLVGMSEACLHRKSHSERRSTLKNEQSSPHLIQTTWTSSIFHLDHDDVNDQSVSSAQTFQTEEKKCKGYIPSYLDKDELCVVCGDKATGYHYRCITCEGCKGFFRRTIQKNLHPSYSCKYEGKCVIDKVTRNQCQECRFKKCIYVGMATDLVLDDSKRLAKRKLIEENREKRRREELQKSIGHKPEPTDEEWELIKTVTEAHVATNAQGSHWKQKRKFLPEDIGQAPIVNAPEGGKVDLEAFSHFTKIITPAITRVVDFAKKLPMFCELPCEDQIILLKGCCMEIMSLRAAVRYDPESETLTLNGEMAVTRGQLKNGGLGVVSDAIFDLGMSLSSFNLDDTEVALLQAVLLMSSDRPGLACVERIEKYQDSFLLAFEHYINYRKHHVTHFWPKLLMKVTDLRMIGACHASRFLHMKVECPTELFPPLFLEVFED
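Fluorescence polarization of 20 nM Texas Red SRC2 peptide with 0.6 uM human TRb ligand-binding domain, in Tris buffer with 1uM T3 and 5% DMSO. Incubated 5 hr ambient; normalized to unbound and bound controls.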
TexasRed fluor: Texas Red fluorescence interference in TRb-SRC2 counter-screen; TRb/SRC2 Texas Red total fluorescence interference; Potency, µM (highest dose often 106 µM), for the others: at the top dose fluorescence change, negative = quenching; hit rate 0.29% among 280,000; AID 1479; active = well fitted curve in either direction with a large enough effect; inconclusive = small, poorly fitted or top-dose-only effect; also: potency is read from the fitted curve at half-maximal effect; % is scaled to controls: 0 for no effect and ±100 for the full control effect
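Flags fluorescent or light-absorbing compounds by total fluorescence, S + 2P, at 555 nm excitation and 632 nm emission. Mixture: 20 nM Texas Red SRC2 peptide, 0.6 uM human TRb LBD, 1 uM T3, 5% DMSO; compound exposure 5 h at ambient temperature.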
Tau FP inhib: blocks human tau fibril formation measured by polarization; Potency, µM (highest dose often 57.7 µM), for the others: at the top dose activity, negative = inhibition, usual class: inhibitors; hit rate 0.39% among 280,000; P10636; K18 P301L tau heparin fibrillization, Alexa594 FP, 6 h; also: potency is read from the fitted curve at half-maximal effect; % is scaled to controls: 0 for no effect and ±100 for the full control effect; nearly all actives have a fitted effect of over 55% in size
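Human tau K18 […] P301L fragment, 15 uM unlabeled plus 0.24 uM Alexa 594-labeled tau (final), with compound and 20 uM heparin in 100 mM sodium acetate pH 7; 6 hr at 37 C, then Alexa 594 FP read.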
Tau fibril TEM: Blocks tau fibril formation, electron microscopy. shares compounds with Tau fibril ThT. recombinant tau K18 P301L fibrillization, TEM grading; active compounds read high. fibril grade (0 = clumped fibrils, 4 = only tiny pieces) (test concentration not listed). hit rate 70% among 45;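 active = compounds whose electron micrographs showed tau fibrils broken into shorter filaments or fragments, graded high on fibril breakup; inconclusive = micrographs gave an unclear fibril picture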
tau fibril sed: reduces sedimented tau K18 P301L aggregates; shares compounds with Tau fibril ThT; AID 1720; inhibition, % at 100 µM; hit rate 50% among 110; recombinant tau K18 P301L (four-repeat tau fragment), sedimentation SDS-PAGE densitometry; in the data active = inhibition above about 40%; inconclusive = no clear call, values can overlap the other calls; inactive = below about 18%
* marks the source's active call; other numbers are inactive results; ? = inconclusive; · = no result shown; [ ] = dose if it differs, or a comment. Unless noted, calls follow the shape of the dose curve; as a rule, active = well fitted curve in the direction sought with a large enough effect; inconclusive = small, poorly fitted or top-dose-only effect, or another doubt; inactive = no such curve, though single readings can be large; an effect the other way counts as inactive or inconclusive.

SMILES	Tau fluor counter	PNC inhibitor	Tau fibril ThT	TRb-SRC2 inh	TexasRed fluor	Tau FP inhib	Tau fibril TEM	tau fibril sed
COc1ccc(Cl)cc1NC(=O)c1c(NCc2ccc(C)o2)sc2c1CCCCC2	-20.7%	·	?	-0.1%	-1.5%	-11.9%	·	·
CC(=O)Nc1ccc2c(c1)nc(CCN1CCC(C)CC1)n2C	-11.8%	-101.3*	-8.7%	-5.0%	-1.0%	2.6%	·	·
Cc1cc(=O)n2[nH]c(N)c(N=Nc3ccccc3)c2n1	-0.4%	?	?	-1.7%	-4.7%	7.1%	·	·
Cc1cccc(NC(=O)c2ccc([N+](=O)[O-])cc2Cl)n1	1.1%	-18.9	-5.7%	3.8%	-1.2%	7.8%	·	·
CC(C)(C)NC(=O)c1nc2ccccc2s1	6.6%	?	8.3%	-20.4%	1.0%	6.2%	·	·
Nc1[nH]n2c(=O)c3c(nc2c1N=Nc1ccc(Cl)cc1)CCCC3	-9.2%	?	1.41µM*	4.0%	0.1%	-1.8%	·	·
CC1(C)CC(=O)C2=C(C1)Nc1ccccc1S2	-27.0%	·	?	-9.6%	-0.4%	6.0%	·	·
CCn1c(CNC(=O)c2ccccc2F)nnc1SCc1nc2ccccc2c(=O)[nH]1	12.5%	·	3.0%	0.4%	0.4%	2.6%	·	·
COc1ccc(NC(=O)CN2CCC(C)CC2)c([N+](=O)[O-])c1	-2.0%	19.3	-3.3%	-2.7%	-7.1%	2.0%	·	·
Cc1nc(NS(=O)(=O)c2ccccc2)sc1C(C)(C)C	-17.6%	?	-11.5%	-1.0%	-6.9%	3.2%	·	·
Cn1[nH]c(CSc2ccc(Cl)cc2)cc1=O	?	·	?	-1.0%	-3.7%	?	·	16.0
COc1cc2cc(C(=O)O)[nH]c2c(OC)c1OC	-11.0%	-97.2*	-9.8%	-1.0%	0.2%	-2.9%	·	·
CC(C)c1ccc(NC(=S)NCc2ccc3c(c2)OCO3)cc1	?	·	-12.3%	-4.2%	-0.9%	-11.5%	·	·
CCn1c(CN2CCCCC2)nc2cc(NC(=O)COc3ccccc3C(C)(C)C)ccc21	-0.6%	·	-1.4%	-20.7%	282µM*[quencher]	10.4%	·	·
Cc1ccc(C)c(Nc2cc(C(=O)NCCCN(C)C3CCCCC3)c3ccccc3n2)c1	?	·	?	-2.6%	-2.5%	5.8%	·	·
COc1ccc(-c2n[nH]c(C)c2-c2cnn(-c3ccccc3)c2)c(O)c1	?	-1.4	-14.7%	-12.8%	-5.9%	1.0%	·	·
CCOC(=O)C1CCCN(c2c(N3CCN(c4cccc(Cl)c4)CC3)c(=O)c2=O)C1 (stereo not given)	0.7%	·	0.1%	4.8%	2.5%	-4.7%	·	·
Cn1c(=O)c2c(nc(N/N=C/c3ccc(OC(=O)c4ccco4)cc3)n2Cc2ccccc2Cl)n(C)c1=O	7.94µM*[quencher]	-10.8	?	0.3%	-1.3%	10.0%	·	·
COCCNCCCOc1ccc(C(C)(C)c2ccccc2)cc1	-13.5%	22.6	-8.3%	-10.1%	-2.4%	-6.4%	·	·
CCCOc1ccc(N2C(=O)CC(N(Cc3ccc(OC)cc3)C(=S)Nc3ccccc3)C2=O)cc1 (stereo not given)	8.8%	-14.4	4.3%	9.1%	7.0%	10.2%	·	·
COC(=O)c1c(NC(=O)CCCOc2cccc(C)c2)sc2c1C(C(=O)OC)CC2 (stereo not given)	-27.6%	·	3.16µM*	-2.7%	?	?	2*	56.0*
O=C1CCCC2=C1C1(CCCCC1)N=C(Nc1nc3ccccc3s1)N2	-6.8%	31.3	3.2%	-9.6%	-1.2%	-2.8%	·	·
Cc1ccc(NC(=O)c2ccc(N/N=C/c3cccc(O)c3)c([N+](=O)[O-])c2)cc1	?	91.1	1.58µM*	-3.3%	4.5%	2.0%	·	·
Cc1nc2ccccc2oc1=O	?	·	?	2.1%	-3.3%	10.1%	·	13.0
COc1ccc(N/N=C(/N=Nc2nc(C)cc(=O)[nH]2)c2ccccc2)cc1	?	-6.6	4.47µM*	-7.3%	2.3%	2.7%	·	·
COC(=O)c1c(NC(=O)C(C)(C)C)sc2c1C(C(=O)OC)CC2 (stereo not given)	-3.2%	-7.9	-4.6%	-8.0%	-4.9%	2.5%	·	17.0
